Many of the other results were omitted from the sample, so hits are more common in it than they were.
CBX7 AlphaScr: inhibitors of human CBX7 binding to H3K27me3 peptide; O95931; AlphaScreen His6-CBX7 / biotin-H3K27me3 peptide binding; active compounds read low; normalised signal (fraction of DMSO) (concentration not given with the values); 1.1% of 66,000 active; AID 1224903; in the data active means normalised signal below about 0.5
Target sequence (O95931 whole entry, looked up): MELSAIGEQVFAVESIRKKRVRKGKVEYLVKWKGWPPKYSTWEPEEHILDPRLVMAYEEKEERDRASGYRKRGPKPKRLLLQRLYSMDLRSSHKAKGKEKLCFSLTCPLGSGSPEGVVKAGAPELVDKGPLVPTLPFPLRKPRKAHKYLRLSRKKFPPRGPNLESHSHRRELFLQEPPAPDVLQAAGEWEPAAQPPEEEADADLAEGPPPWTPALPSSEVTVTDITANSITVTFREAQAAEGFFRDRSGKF
Numbers without * were called inactive; ! = not confirmed by another sample.

SMILES	CBX7 AlphaScr
CCOc1ccc2nc(N3CCCC(C(=O)N4CCN(C)CC4)C3)sc2c1 (stereo unspecified)	0.38*
COc1ccc(CSc2nnnn2-c2ccc(F)c(Cl)c2)cc1	0.91
COc1ccc(-n2nc(C(=O)NCc3cccnc3)c3ccccc3c2=O)c(OC)c1	1
Oc1ccc(-c2nc(-c3ccccc3)c(-c3ccccc3)[nH]2)cc1	0.42*!
O=S(=O)(Nc1nccs1)c1ccc(Nc2nnc(-c3ccc(Cl)cc3)c3ccccc23)cc1	0.23*
Cc1[nH]c2ccccc2c1CCNC(=O)NC(=O)c1ccc(C(F)(F)F)cc1	1
CCc1ccc(-c2nc(CN3CCC(C(=O)NCc4cccs4)CC3)c(C)o2)cc1	1.1
COc1ccc(Cl)cc1NC1c2ccccc2C(=O)N1Cc1ccccc1 (stereo unspecified)	0.53
CCCCCCOc1ccc(N2C(=O)CC(N3CCN(C)CC3)C2=O)cc1 (stereo unspecified)	0.93
CC(C)(C)c1ccc(OCCCC(=O)NCCc2nc3ccccc3[nH]2)cc1	0.97
O=C1c2cccnc2C(Nc2ccc(Cl)cc2)N1Cc1ccc(F)cc1 (stereo unspecified)	0.37*
Cc1[nH]c2ccc(OCc3ccccc3)cc2c1CCNC(=O)c1cccc(Br)c1	0.65
CCC1=Nc2cc(C(=O)NCC3CCCN3CC)ccc2Sc2ccccc21 (stereo unspecified)	0.78
Cc1cc(NC(=O)CSc2nc(NCc3ccc(Cl)cc3)c3ccccc3n2)n[nH]1	0.83
Cc1oc(-c2ccccc2F)nc1CSCC(=O)NCCN1CCCC1	0.98
CC(=O)N1CCc2cc(S(=O)(=O)NC(CC(C)C)C(=O)Nc3ccc(F)cc3F)ccc21 (stereo unspecified)	0.89
Cc1cccc(Nc2nc(-c3sc(C)nc3C)cs2)c1	0.45*
Oc1cccc(Nc2nc(-c3ccncc3)cs2)c1	0.77
CCc1cc(-c2[nH]ncc2Oc2ccccc2)c(O)cc1OC	0.66
Cc1sc2ncnc(SCC(=O)Nc3ccc(Br)cc3)c2c1C	1.1
CC(NC1CCCc2c1[nH]c1ccc(-c3ccccc3)cc21)c1ccccc1 (stereo unspecified)	0.73
COC(=O)c1c[nH]n2c(NC3CCC(C)CC3)c(-c3ccc(OC)c(OC)c3)nc12 (stereo unspecified)	0.27*
CCN(CCCNC(=O)CCCN1C(=O)COc2ccc(C)cc21)c1cccc(C)c1	0.85
COc1ccc(CNC(=O)CCc2cn(C)c3ccccc23)c(OC)c1	1
CCn1c(C(=O)N2CCC(C(=O)N3CCOCC3)CC2)cc2sccc21	0.95
SMILES	CBX7 AlphaScr
CCOc1ccccc1C(=O)Nc1ccc2nc(N3CCC(C)CC3)cc(C)c2c1	1.3
COc1ccc(CCNc2oc(COc3cccc(C)c3)nc2C#N)cc1OC	0.46*
CCN1CCN(c2oc(COc3ccccc3)nc2C#N)CC1	0.95
COc1ccc(-c2cc(CCCC(=O)NCc3ccc4c(c3)OCO4)no2)cc1	1
O=C1c2ccccc2C(=O)N1c1cccc(-c2csc(Nc3ccc4c(c3)OCO4)n2)c1	1.6
Cc1ccccc1Nc1c(-c2ccccn2)nc2ccc(Cl)cn12	0.96
CCOc1ccc2nc(N3CCCC(C(=O)N4CCN(c5ccc(OC)cc5)CC4)C3)sc2c1 (stereo unspecified)	0.61
Cc1cccc(N2CCN(c3nc4ccccc4nc3C(F)(F)F)CC2)c1C	1
CCN(CCCNC(=O)CN1C(=O)COc2ccc(C(C)(C)C)cc21)c1cccc(C)c1	0.27*
Cc1cccc(C)c1Nc1c(-c2ccsc2)nc2ncccn12	1.1
COc1ccc(N2CCN(C(c3cccs3)C(C)NS(=O)(=O)c3ccc(C)cc3)CC2)cc1 (stereo unspecified)	0.52
CCOc1ccc2nc(N3CCCC(C(=O)Nc4c(C)cccc4C)C3)sc2c1 (stereo unspecified)	1.3
CCCc1cc(-c2[nH]ncc2-c2ccc3c(c2)OCCCO3)c(O)cc1OC	0.47*
c1ccc(-c2nc3ccccn3c2Nc2ccc3c(c2)OCCO3)nc1	0.073*
CCn1cnc2cc(NCc3ccc(Cl)cc3Cl)ccc21	0.85
CCn1cnc2cc(NCc3ccncc3)ccc21	0.96
Cc1ccc(OCc2nc(C#N)c(N3CC(C)CC(C)C3)o2)cc1 (stereo unspecified)	0.53
CCOC(=O)c1cnc2ccc(OC)cc2c1Nc1ccc(N(C)C)cc1	0.26*
Cc1c(NC(=O)c2ncn[nH]2)cccc1-c1nc2cc(Cl)ccc2o1	0.12*
COc1ccc(-c2[nH]ncc2-c2ccc(Br)cc2)c(O)c1	0.6
CC(C)c1ccc(OCC(=O)Nc2nc(-c3ccccc3)cs2)cc1	1.2
COc1ccc(OCc2nc(C#N)c(N3CCOCC3)o2)cc1	1
O=C(COc1ccccc1Br)Nc1nc(-c2ccccc2)cs1	1.1
Cc1nc2cc(NC(=O)c3ccc(S(=O)(=O)N(C)Cc4ccccc4)cc3)ccc2s1	0.95
CC(C)Cc1ccc(-c2csc(Nc3ccc(Oc4ccccc4)cc3)n2)cc1	0.49*
SMILES	CBX7 AlphaScr
CN(Cc1ccccc1)S(=O)(=O)c1ccc(C(=O)Nc2nnc(-c3ccc(F)cc3)o2)cc1	0.14*
COc1cc(OC)cc(-c2cc3nc(C)c(CCC(=O)Nc4ccc(OC)cc4OC)c(C)n3n2)c1	1.1
COc1ccccc1-c1csc(NC(=O)c2ccc(S(=O)(=O)N(C)c3ccccc3)cc2)n1	0.97
COc1ccc(CNc2ccc3c(c2)ncn3C)cc1OC	1
Cc1cc(C)cc(OCc2nc(-c3ccncc3)no2)c1	1.1
Cc1ccc(-n2cc(-c3ccccc3)c3c(Nc4ccc(F)cc4)ncnc32)cc1	1
Cc1ccc(-n2ncc3c(NCc4cccnc4)ncnc32)c(C)c1	1
CSc1cccc(NS(=O)(=O)c2ccc3c(c2)CCN3C(=O)C2CC2)c1	0.91
COc1ccc(NC(=O)Cn2cc(S(=O)(=O)c3ccccc3)c(=O)c3cc(C)ccc32)cc1OC	0.98
O=C(c1ccccc1)c1cn(Cc2ccccc2)c2ccc(F)cc2c1=O	0.83
COc1cccc(C(=O)N2CC(=O)Nc3ccc(C)cc3C2c2ccccc2)c1OC (stereo unspecified)	0.98
O=C(c1ccc2c(c1)N(Cc1ccccc1)CCS2)N1CCN(c2ccccn2)CC1	0.62
O=C(Nc1ccccc1-c1nc2ccccc2s1)c1ccccc1	1
CC1CCN(S(=O)(=O)c2ccc(C(=O)Nc3nc(-c4ccncc4)cs3)cc2)CC1	1
COc1ccc(NC(=O)[C@H](CCSC)N2Cc3ccccc3C2=O)cc1OC	0.77
CCOc1ccc2c(c1)c(=O)c(S(=O)(=O)c1ccccc1)cn2Cc1cccc(Cl)c1	0.79
COc1ccc(CCNC2CC(=O)N(c3ccc(Cl)cc3)C2=O)cc1 (stereo unspecified)	1
CCn1c2ccccc2c2cc(NC(=O)c3ccc(F)cc3)ccc21	0.97
COC(=O)c1ccc(NC(=O)CSc2nnc(C)c3ccccc23)cc1	0.98
CCc1ccc(NC(=O)Cn2c(SCc3ccccc3F)nc3ccncc32)cc1	0.99
Cc1cccc(C)c1N(C)S(=O)(=O)c1ccc2[nH]cc(C(=O)NCc3ccccn3)c(=O)c2c1	1
CCOc1ccc(NC2c3ncccc3C(=O)N2Cc2ccc(F)cc2)cc1 (stereo unspecified)	0.5*
COc1cc(Nc2nc(SCC(=O)Nc3cc(C)[nH]n3)nc3ccccc23)cc(OC)c1	1
OCCN(CCO)c1cc(-n2nc(-c3ccccc3)cc2-c2ccccc2)ncn1	0.93
Clc1ccc(-c2nc3ncccn3c2Nc2ccc3c(c2)OCCO3)cc1	0.85
Fc1ccc(-c2csc(Nc3ccc4c(c3)OCO4)n2)cc1	0.38*!
CCOc1ccc(-c2nnc(Nc3ccc(C(=O)N(C)C)cc3)c3ccccc23)cc1	1
CC(NC(=O)C1CCN(C(=O)c2cc3sccc3n2C)CC1)c1ccccc1 (stereo unspecified)	0.93
CCN(c1ccc(F)cc1)S(=O)(=O)c1ccc2[nH]cc(C(=O)NC3CCCC3)c(=O)c2c1	0.98
CC1CN(S(=O)(=O)c2ccc(C(=O)Nc3nc(-c4ccncc4)cs3)cc2)CC(C)O1 (stereo unspecified)	0.99
